24 compounds from PubChem BioAssay (EPA / NIEHS) can be followed below.

Assay [1] can be described thus: ATG_XTT_Cytotoxicity: Cytotoxicity Assessment in the Attagene TRANS-FACTORIAL HepG2 Assay (AID 2283584). A digest of the protocol:
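XTT readout of cell number in transfected HepG2 cells, 24 h post-dosing; DMSO serves as negative control and baseline, with activity taken as loss of viability signal.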

The nature of assay [2]: TOX21_p53_BLA_p2_viability: Viability Assessment in the Tox21 HCT-116 p53 Agonism Beta-lactamase Assay, Phase 2 (AID 2283591).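 Note: compound exposure lasted 16 h at 37 °C; actives lower the ATP signal meaning cytotoxicity.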 Summed up:
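Cytotoxicity readout: CellTiter-Glo ATP luminescence, 30 min at room temperature, after the beta-lactamase read. Cells were HCT116 exposed 16 h at 37C to compounds pin-transferred at 217-fold dilution from DMSO stocks.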

Assay [3] concerns the target Cellular tumor antigen p53 (Homo sapiens) (UniProt P04637). The assay is described as follows: TOX21_p53_BLA_p2_ratio: Tox21 HCT-116 p53 Agonism Beta-lactamase Assay, Ratio, Phase 2 (AID 2283592). A digest of the protocol:
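In this cell-based reporter format, HCT116 cells were dosed with chemicals delivered from DMSO by 217-fold dilution and incubated 16 h at 37C. Emission at 460 and 530 nm after 2 h CCF4-AM loading provided the ratio, fitted upward versus DMSO.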

Assay [4] in a line: TOX21_p53_BLA_p3_viability: Viability Assessment in the Tox21 HCT-116 p53 Agonism Beta-lactamase Assay, Phase 3 (AID 2283593).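 Note: cells exposed to compound for 16 h before reading.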 Summed up: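 Cellular ATP was quantified by CellTiter-Glo luminescence, read after 30 min at room temperature. Beforehand, HCT116 cells (4000/well) received compound 5 h post-seeding, 217-fold diluted from DMSO, then incubated 16 h at 37C.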
The target in assay [5] is Cellular tumor antigen p53 (Homo sapiens) (UniProt P04637). The assay is described as follows: TOX21_p53_BLA_p3_ratio: Tox21 HCT-116 p53 Agonism Beta-lactamase Assay, Ratio, Phase 3 (AID 2283596). A digest of the protocol:
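HCT116 p53-bla cells (4000/well) given compound in DMSO (217-fold dilution) after 5 h, incubated 16 h at 37C. CCF4-AM substrate 2 h at room temperature; 460/530 nm emission ratio, gain fitted against DMSO.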

A short description of assay [6]: TOX21_p53_BLA_p4_viability: Viability Assessment in the Tox21 HCT-116 p53 Agonism Beta-lactamase Assay, Phase 4 (AID 2283597).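 Note: hits lower the luminescence signal meaning cytotoxicity.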 A digest of the protocol: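 We seeded HCT116 p53 reporter cells at 4000/well and waited 5 h. We then added compounds in DMSO at a 217-fold dilution and incubated for 16 h. Viability was read as CellTiter-Glo luminescence after 30 min at RT.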

The target in assay [7] is Cellular tumor antigen p53 (Homo sapiens) (UniProt P04637). The assay is described as follows: TOX21_p53_BLA_p5_ratio: Tox21 HCT-116 p53 Agonism Beta-lactamase Assay, Ratio, Phase 5 (AID 2283599). Summed up: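 Beta-lactamase reporter ratio (blue 460 nm over green 530 nm, 405 nm excitation) after 2 h CCF4-AM loading, in HCT-116 cells exposed 16 h at 37 C to compounds pinned at 217-fold dilution. Increases relative to DMSO baseline scored.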
Sequence of Cellular tumor antigen p53 (Homo sapiens) (P04637 whole entry, looked up): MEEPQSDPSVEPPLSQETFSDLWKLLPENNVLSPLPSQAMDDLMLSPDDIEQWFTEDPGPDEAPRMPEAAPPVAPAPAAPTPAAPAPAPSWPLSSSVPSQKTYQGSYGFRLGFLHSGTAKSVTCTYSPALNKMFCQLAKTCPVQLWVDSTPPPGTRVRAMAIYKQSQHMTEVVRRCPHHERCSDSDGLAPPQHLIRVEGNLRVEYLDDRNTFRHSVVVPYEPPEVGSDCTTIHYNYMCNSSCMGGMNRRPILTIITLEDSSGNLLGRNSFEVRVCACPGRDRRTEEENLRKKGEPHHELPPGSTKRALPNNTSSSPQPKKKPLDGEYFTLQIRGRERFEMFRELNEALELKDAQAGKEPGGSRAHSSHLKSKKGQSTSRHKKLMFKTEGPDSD

Assay [8] in a line: TOX21_p53_BLA_p5_viability: Viability Assessment in the Tox21 HCT-116 p53 Agonism Beta-lactamase Assay, Phase 5 (AID 2283600). A digest of the protocol:
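Compounds, pinned from DMSO at 217-fold dilution, were left on the cells for 16 h. The viability endpoint was ATP content measured by CellTiter-Glo luminescence, where falling signal reflects cytotoxicity.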

Records with an inconclusive call do not appear. Calls of active or inactive are those of the source. Rule for the calls: active = hit-call score of the fitted dose curve at least 0.9, where 1 is the maximum; inconclusive = response in the unintended direction; inactive = score below 0.9.

In the case of `CCCCCCC(C)(C)S`, the outcome in assay [1] was inactive.

Regarding `CCC1CCCCC1`, the compound was classed as inactive in assay [1].

Consider `NCc1ccco1`, for which the result in assay [1] was inactive.

In the case of `CCCCCCC(O)CCCCCCCCCCC(=O)O` (stereo unspecified), the outcome in assay [1] was inactive.

With `CC1=C(Br)C(=O)C(Br)=C/C1=C(/c1ccccc1S(=O)(=O)O)c1cc(Br)c(O)c(Br)c1C`, the result in assay [1] was inactive.

Regarding `C=Cc1ccc(C(C)(C)C)cc1`, in assay [1], the result was inactive.

Regarding `CC(C)(N=C=O)c1cccc(C(C)(C)N=C=O)c1`, the outcome in assay [1] was inactive.

`COc1ccc(COC(C)=O)cc1`: in assay [1], the compound was called inactive.

Consider `COc1ccc(OC)c(N=Nc2c(O)ccc3ccccc23)c1`, for which the result in assay [1] was inactive.

For the compound `COc1cccc(OC)c1O`, the call in assay [1] was inactive.

Turning to `COc1cc(C(C)C)ccc1C`, the compound was classed as inactive in assay [1].

On to `COC(=O)c1ccc([N+](=O)[O-])cc1`, for which the call in assay [1] was inactive.

In the case of `CC(=O)O[C@@H]1C[C@@H]2CC[C@@]1(C)C2(C)C`, the result in assay [1] was inactive.

Regarding `BrCc1cccc(Oc2ccccc2)c1`, the compound was classed as inactive in assay [1].

Turning to `CCNCCO`, the result in assay [1] was inactive.

Consider `Nc1ccc2cc(S(=O)(=O)O)cc(O)c2c1N=Nc1ccccc1C(F)(F)F`, for which the call in assay [1] was inactive.

As for `CCCCCCCCCCCC(=O)OCC(O)CO` (stereo unspecified), the result in assay [1] was inactive.

For `CCCCCCC(C)Nc1ccc(Nc2ccccc2)cc1` (stereo unspecified), in assay [1], the call was inactive.

As to `CC/C=C\CC/C=C/CO`, the result in assay [1] was inactive.

Turning to `COc1ccc(CCO)cc1`, the compound was called inactive in assay [1].

Consider `O=C(Nc1ccc([N+](=O)[O-])cc1)Nc1ccc([N+](=O)[O-])cc1` (tested in a mixture with another compound), for which the result in assay [1] was inactive.

Turning to `Clc1cc(Cl)c(-c2c(Cl)c(Cl)cc(Cl)c2Cl)cc1Cl`, the outcome in assay [1] was inactive.

For the compound `C=C(C)[C@@H]1CC=C(C)C(=O)C1`, in assay [1], the result was inactive.

For the compound `CC1C2CC(CC2C2CCCC(O)C2)C1(C)C` (stereo unspecified), the call in assay [1], in assay [2], in assay [3], in assay [4], in assay [5] and in assay [6] was inactive. Also, the outcome in assay [7] and in assay [8] was inactive.
